# In PubChem BioAssay AID1578 (Sanford-Burnham Center for Chemical Genomics, 2009):
# Where “and” joins values, the source holds several entries; their conditions need not be identical. Identical values can stand only once. Out of some 290,000 compounds screened, about 3,000 (1%) were called active. This is one part of a sample in which actives are shown more often than they occur. Values without a mark were called inactive. No stated cut-off is given here; in the data, active means inhibition mostly above about 36% (no sharp cut-off); inactive means mostly below about 34%.
# Test: NOD1 signaling inhibitors, primary screen, cell-based, luminescence, uHTS (AID 1578);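 further: HEK-293T reporter cells stimulated with the NOD1 agonist gamma-tri-DAP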
# Details: NOD1-driven NF-kB luciferase reporter cells, at 4 µM, hits give high values
row,Compound,inhibition
1,O=C(O)c1ccc2cc[nH]c2c1,7%
2,CCN1CCN(CCOCCOc2ccccc2-c2ccccc2)CC1,-24.4%
3,COc1ccc(NC(=O)NCc2ccco2)cc1OC,-24.4%
4,Cc1oc2c(c(=O)c1C)C(=O)CC(c1ccccc1)C2 (centres undefined),-15.6%
5,COc1cc(SC)ccc1C(=O)Nc1cccc(C)n1,-70%
6,O=C(NCc1cccc(C(F)(F)F)c1)C1CC(c2cccc(F)c2)=NO1 (centres undefined),-5%
7,O=C(O)c1ccc(-c2ccc(-c3ccccc3)cc2)s1,93.5% (active)
8,COc1ccc(Cc2n[nH]c(=S)n2Cc2ccccc2)cc1Cl,44.7% (active)
9,COc1cc2cc(CN(Cc3cccnc3)C(=O)Nc3ccccc3F)c(=O)[nH]c2cc1OC,-29.7%
10,CCCCNCc1cc(Cl)c(OCCC)c(OCC)c1,-20.5%
11,N/C(=N\OC(=O)c1cc(Br)ccc1Cl)c1ccccn1,-19.5%
12,CCN1CCN(Cc2ccc(NC(=O)c3ccc(C)c(NC(=O)c4ccnnc4)c3)cc2C(F)(F)F)CC1,3.7%
13,CN(C)S(=O)(=O)c1cccc(NC(=O)c2ccncc2)c1,-4.4%
14,O=C(Nc1ccc(-c2n[nH]c(=S)o2)cc1)c1ccccc1Cl,-4.7%
15,O=C(Nc1ccccc1Br)c1ccccc1-c1ccccc1,-10.7%
16,Cn1c(N/N=C/c2cccs2)nc2c1c(=O)n(Cc1ccccc1)c(=O)n2C,-22.5%
17,COc1ccc(C(=O)NCc2nnc(SCC(=O)N3CCCC3)o2)cc1,-25.5%
18,CC(/C=C\c1cccnc1)=C/C(=O)O,-5.6% and -22.2%
19,Cc1ccc(C(C)NC(=S)NCc2ccc(F)cc2)cc1C (centres undefined),-16.4%
20,O=C(CCC(=O)N(c1cccc(F)c1)C(C(=O)NC1CCCC1)c1ccncc1)Nc1cccnc1 (centres undefined),-42.2%
21,O=C(CCl)Nc1ccc(N2CCCCCC2)cc1,65.3% (active)
22,CCOC(=O)N1CCN(CC(O)COc2c(C)cccc2C)CC1 (centres undefined),24.9%
23,O=C(CN1CCc2ccccc2C1)Nc1cc(S(=O)(=O)N2CCOCC2)ccc1N1CCOCC1,-17.8%
24,COc1ccc2cc(C#N)c(Cl)nc2c1,-29.7%
25,CCc1ccc(CNc2ccc3c(c2)ncn3CC)cc1,-16.7%

row,Compound,inhibition
1,CCc1ccc(-c2cc(C)no2)cc1S(=O)(=O)N1CCN(c2ccc(F)cc2)CC1,5.8%
2,Cc1ccccc1CN1CCC(n2nccc2NC(=O)c2cccnc2)CC1,-23.7%
3,O=S(=O)(c1cccs1)N1CCN(Cc2nc3ccccc3s2)CC1,-23.6%
4,Cc1ccccc1COC(=O)c1cc([N+](=O)[O-])ccc1N1CCOCC1,-37.5%
5,COc1cccc(C=Nc2cccnc2)c1O,-7.3%
6,CCCCCCCCCCCC(=O)NC(C(=O)OCC)C(O)c1cccc([N+](=O)[O-])c1 (centres undefined),34.1%
7,COc1ccc(S(=O)(=O)n2c([N+](=O)[O-])cnc2C)cc1OC,-2.3%
8,COc1ccccc1N1CCN(C(=O)CCCNC(=O)Cn2cnc3sc(C)c(C)c3c2=O)CC1,17.8%
9,C=C1CCC[C@]2(C)C[C@H]3OC(=O)C(CN4CCOCC4)[C@H]3C[C@@H]12 (some centres undefined),2.5%
10,CCCC(=O)NC(c1cccs1)c1cc(Cl)c2cccnc2c1O (centres undefined),55.3% (active)
11,CCCCNC(=O)Cn1c(-c2ccc(OC)cc2)noc1=O,-2.3%
12,O=C(COC(=O)c1cc(-c2ccc(Cl)s2)nc2ccccc12)NCc1ccco1,-9.8%
13,CCC(NC(=O)c1ccccc1NC(=O)c1ccccc1)C(=O)NNC(=O)c1cccnc1 (centres undefined),-7.6%
14,C=CCOC(=O)C1=C(C)Nc2nnnn2C1c1cc(OC)ccc1OC (centres undefined),-1.8%
15,Cc1cc(C(=O)COC(=O)CN(C)S(=O)(=O)c2ccc(Cl)cc2)c(C)n1Cc1cccs1,-20.9%
16,O=C(CCS(=O)(=O)c1cc2c(cc1Cl)NC(=O)CO2)NCc1ccccc1,95% (active)
17,CC1=CC(=O)C(C(C)C)=C/C1=C(\c1cc(C(C)C)c(OP(=O)(O)O)cc1C)c1ccccc1C(=O)O,69.3% (active)
18,C/C(=N\NC(=O)c1c[nH]c2ccccc12)c1ccccn1,-30.8%
19,COCCCNC(=O)c1ccc2c(c1)OCO2,-16.8%
20,CC(C)c1cccc(C(C)C)c1NC(=O)CCl,68.4% (active)
21,CC(=O)c1cccc(NC(=O)N2CCCCCC2)c1,-8.3%
22,Cc1ccc(C(=O)CC2(O)C(=O)N(C)c3ccccc32)s1 (centres undefined),-9.2%
23,O=C1N/C(=N/S(=O)(=O)c2ccccc2)S/C1=C/c1cccnc1,-12.1%
24,Cc1c(C)c2c(OCC(=O)N3CCC(C(=O)NCC(C)C)CC3)cc3c(c2oc1=O)CCC(C)(C)O3,-19.1%
25,COc1cc(-c2nnc(SCC(=O)N(Cc3ccccc3)C(C)(C)C)o2)cc(OC)c1OC,10.5%

row,Compound,inhibition
1,Cc1cc(C(=O)OCC(=O)NC(C)C)c(C)o1,-4%
2,C=CCOc1ccccc1CNCc1ccc(F)cc1,-24%
3,O=S(=O)(/N=C(\Sc1ccc(Cl)cc1)c1ccccc1)c1ccccc1,3.3%
4,Cc1ccc(OCC(=O)Nc2ccc(NC(=O)c3ccccc3)cc2)cc1C,-12.6%
5,CCn1c(CNc2ccc(Cl)cc2)nnc1SCC#N,-48.7%
6,O=C(CSc1nn(-c2ccccc2)c(=S)s1)NC(=O)NCc1ccco1,17.4%
7,O=C(Nc1cccc(O)c1)c1ccc([N+](=O)[O-])cc1Cl,-22.7%
8,CCN(CC)CCCNC(=O)C1c2ccccc2C(=O)N(C)C1c1ccc(OC)cc1 (centres undefined),99.8% (active)
9,CCC(C)Sc1nc(O)c(Cc2ccccc2)c(=O)[nH]1 (centres undefined),6.4%
10,O=C(Cn1cnc2ccccc2c1=O)Nc1cccc(S(=O)(=O)N2CCCCC2)c1,3.7%
11,Cc1ccc(N(Cc2cc3ccc(C)cc3[nH]c2=O)C(=O)c2ccco2)cc1,-4%
12,Cc1cnc(NC(=O)c2sc3ccccc3c2Cl)s1,105% (active)
13,O=C(CSc1nnc(-c2cccnc2)n1Cc1ccco1)Nc1cccc(O)c1,-18.5%
14,O=C(CCCN1C(=O)S/C(=C/C=C/c2ccccc2)C1=O)Nc1ccc(C(=O)O)cc1,-38%
15,COc1ccc(CNc2cccc3[nH]c(C(F)(F)F)nc23)cc1,6%
16,CCOC(=O)N1CCC(NC(=O)c2ccc3c(c2)N=C(CC)c2ccccc2S3)CC1,20.2%
17,Cc1cccc(N2CCN(c3ccc4cc(S(=O)(=O)N5CCCCC5)ccc4n3)CC2)c1C,25.6%
18,FCCCOc1ccc(-c2ccnc(-c3ccccc3)n2)cc1,-45.6%
19,CN(c1ccccc1)S(=O)(=O)c1ccc(Cl)c(C(=O)Nc2ccc(N3CCOCC3)cc2)c1,-13%
20,O=C(COc1ccccc1)Nc1ccccc1NS(=O)(=O)c1cccs1,15.4%
21,NNC(=O)c1cc(Cl)ccc1Cl,-38.8%
22,CCOC(=O)C1=C(CN2CCCCCC2)NC(=O)NC1c1ccc2c(c1)OCO2 (centres undefined),-36.5%
23,COc1ccccc1N1CCN(/N=C/c2cc(Br)ccc2F)CC1,-42.6%
24,C=CCNC(=O)/C(C#N)=C/c1ccc2c(c1)OCCO2,-33.6%
25,O=C(Nc1cccc(Cn2cccn2)c1)c1cc2c(s1)CCCC2,34.5% (active)

row,Compound,inhibition
1,CN1C(=O)C(C)(C)c2cc(S(=O)(=O)NCCc3ccc(Cl)cc3)ccc21,-14.4%
2,O=C1NN(c2ccccc2)C(=O)/C1=C/c1ccc(-c2ccc(C(=O)O)cc2)o1,-32%
3,Cc1ccc2cc(CCNC(=O)c3cccc([N+](=O)[O-])c3)c(=O)[nH]c2c1,26.4%
4,COc1ccc(/C=N/NC(=O)c2c(-c3ccccc3)noc2C)cc1[N+](=O)[O-],-15.9%
5,O=C(CSCCSCC(=O)c1ccco1)c1ccco1,-26.9%
6,Cc1ccc(-n2nc(-c3ccccc3)cc2Nc2ccccc2N)cc1,-9.6%
7,Cc1ccc(C)c(-n2nnnc2SCC(=O)Nc2c(C)n(C)n(-c3ccccc3)c2=O)c1,-6.2%
8,Cc1ccc(-c2nc3cnccn3c2Nc2c(C)cccc2C)o1,71% (active)
9,Cc1ccc(NC(=S)NNC(=O)c2c(Cl)c(C)nn2C)cc1,0%
10,CCN1CCN(c2ccc(NC(=O)c3cnccn3)cc2)CC1,-37.5%
11,CCN(CC)S(=O)(=O)c1ccc(OC)c(NC(=O)CSc2cc(C)ccc2C)c1,-19.1%
12,Clc1ccccc1OCc1nn2c(-c3ccncc3)nnc2s1,-2.2%
13,COC(=O)C(CCSC)NS(=O)(=O)c1ccc(Cl)cc1 (centres undefined),-19.4%
14,C=CCNC(=O)[C@@H]1CSC2c3ccc(OC)c(OC)c3C(=O)N21 (some centres undefined),-8.1%
15,COc1cccc(C(=O)NCc2ccc3c(c2)OCO3)c1OC,-33%
16,O=C(/C=C/c1ccc(F)cc1)NC(=S)NC1CCCCC1,36.3% (active)
17,CC(=O)Nc1cc(ON=C(C)C)cc([N+](=O)[O-])c1,-34.9%
18,C[C@]12C=CC(=O)C=C1CC[C@@H]1C2C(O)C[C@@]2(C)C1CC[C@]2(O)C(=O)COC(=O)CCC(=O)NC(CC(=O)O)C(=O)O (some centres undefined),-8.1%
19,Cc1ccc(C(=O)Nc2nc(-c3ccccc3)c(-c3ccccc3)o2)cc1,35.6%
20,NC(=O)COc1ccc(/C=N\NC(=O)c2ccc(-c3ccccc3)cc2)cc1,2.5%
21,CCCc1nnc(NC(=O)CCC(=O)NC2CCCc3ccccc32)s1 (centres undefined),89.6% (active)
22,Cc1ccc(C(C(=O)NC2CCCC2)N(C(=O)Cc2cccs2)c2ccc3c(c2)OCCO3)cc1 (centres undefined),-7.5%
23,O=c1c2cnn(-c3ccccc3)c2nc(-c2cccs2)n1-c1cccc(Cl)c1,-3.1%
24,Cc1csc(NC(=O)c2ccc(N3CCCC3=O)cc2)n1,39.5% (active)
